Test results as given in PubChem BioAssay AID504332 (National Center for Advancing Translational Sciences (NCATS), 2011).
Hit rate of the full screen: of about 350,000 compounds, about 31,000 (8.9%) were called active. About 15% were inconclusive and are not listed. Only a selection was taken, and actives are over-represented in it overall. A number with no mark means an inactive call. Calls come from the whole dose curve; as a rule, active = well fitted inhibition curve with a large enough effect; inconclusive = small, poorly fitted or top-dose-only effect; inactive = no such curve, though single readings can be large or run the other way.

biological target: Histone-lysine N-methyltransferase EHMT2 (Homo sapiens) (UniProt Q96KQ7); assay: qHTS Assay for Inhibitors of Histone Lysine Methyltransferase G9a; details: G9a H3K9 monomethylation, AlphaScreen, 2 h; series mostly up to 59 µM; activity, negative = inhibition: at the top concentration; note: nearly all actives have a fitted effect of over 75% in size
Sequence (Q96KQ7 913-1193 limits assumed): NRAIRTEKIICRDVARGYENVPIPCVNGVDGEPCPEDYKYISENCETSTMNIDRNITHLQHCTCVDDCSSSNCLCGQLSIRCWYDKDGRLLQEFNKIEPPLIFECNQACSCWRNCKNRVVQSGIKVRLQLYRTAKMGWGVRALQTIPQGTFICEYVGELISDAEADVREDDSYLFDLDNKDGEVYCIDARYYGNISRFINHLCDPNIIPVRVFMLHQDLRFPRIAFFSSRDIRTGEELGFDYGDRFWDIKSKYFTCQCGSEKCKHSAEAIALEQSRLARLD
Method in brief: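 AlphaScreen detection with an anti-monomethyl H3K9 antibody quantified product after a 2 h room-temperature reaction containing 500 nM biotinylated H3K9 peptide, 20 µM SAM and 20 nM enzyme, which had been preincubated 15 min with compound.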
% is set by controls: 0 for no effect and ±100 for the full control effect; potency is the fitted concentration of half-maximal effect.

Question: Which “activity, negative = inhibition” value does the source give for O=C1c2ccccc2C(=O)N1c1cccc2ccccc12 here?
Answer: The value was 2.93% [at 102 µM].

Question: How did the “activity, negative = inhibition” value turn out when CCOC(=O)c1ccc(NC(=O)c2ncn(-c3ccccc3)n2)cc1 was run?
Answer: Its value is 7.4%.

Question: For Cc1ccc(-c2nn(CCC(=O)Nc3ccc(Cl)c(Cl)c3)c(=O)c3ccccc23)cc1, which “activity, negative = inhibition” value is on record?
Answer: Its value is 5.97%.

Question: For O=C(COc1ccccc1Cl)N1N=C(c2cccs2)CC1c1ccco1 (stereo not drawn), which “activity, negative = inhibition” value is on record?
Answer: Its value is -17.2% [at 12.7 µM].

Question: CN(C1CCS(=O)(=O)C1)S(=O)(=O)c1ccc2ccccc2c1 (stereo not drawn) was tested. Which “activity, negative = inhibition” value did it give?
Answer: The value was 5.42% [at 102 µM].

Question: CN1C(=O)/C(=C\c2cc(Br)cs2)c2ccccc21 was tested. Which Potency did it give?
Answer: Its Potency is 10 µM (active).

Question: For CC1CCCCN1Cc1c(O)ccc2c(=O)c(-c3cccc(Cl)c3)c(C(F)(F)F)oc12 (stereo not drawn), which “activity, negative = inhibition” value is on record?
Answer: The value was -1.19%.

Question: How did the Potency turn out when CN1CCN(S(=O)(=O)c2ccc3[nH]cc(C(=O)O)c(=O)c3c2)CC1 was run?
Answer: Its Potency is 56.2 µM (active).

Question: Which Potency does the source give for Cc1ccc(CN2COc3cc(C)c4c(oc(=O)c5ccccc54)c3C2)cc1 here?
Answer: Its Potency is 12.6 µM (active).

Question: How did the Potency turn out when C=CCN(CC=C)CCOc1ccccc1[N+](=O)[O-] was run?
Answer: Its Potency is 17.8 µM (active).

Question: With Cc1ccc(OCC(=O)Nc2ccccc2C(=O)NC2CC2)cc1 as the compound, how does the “activity, negative = inhibition” value read?
Answer: Its value is 16.8% [at 12.7 µM].

Question: CCOC(=O)c1c(N)n(-c2cccc(C)c2C)c2nc3ccccc3nc12 was tested. Which “activity, negative = inhibition” value did it give?
Answer: The value was 2.49%.

Question: COc1cccc(NC(=S)NCCCN2CCOCC2)c1 was tested. Which “activity, negative = inhibition” value did it give?
Answer: Its value is 4.95%.

Question: With COc1cccc(C(=O)c2sc3nc(-c4ccccc4)cc(C(F)(F)F)c3c2N)c1 as the compound, how does the “activity, negative = inhibition” value read?
Answer: Its value is 71%.

Question: Which activity, negative = inhibition does the source give for Cc1ccc(C)c(NC(=O)COC(=O)CSc2ccccc2)c1 here?
Answer: Its activity, negative = inhibition is 0.0476% [at 12.7 µM].

Question: How did the “activity, negative = inhibition” value turn out when COc1ccc(Cl)cc1S(=O)(=O)N1CCC(O)(c2ccc(Cl)cc2)CC1 was run?
Answer: The value was 39.4%.

Question: With Cc1cccc(OCCNC(=O)CSc2ccc(C(F)(F)F)cc2[N+](=O)[O-])c1 as the compound, how does the “activity, negative = inhibition” value read?
Answer: The value was 5.94%.

Question: CCOc1ccc(CC(=O)NC2CCN(Cc3ccccc3)CC2)cc1 was tested. Which “activity, negative = inhibition” value did it give?
Answer: Its value is -4.74% [at 102 µM].

Question: COc1cccc(-c2nc(S(=O)(=O)c3ccc(C)cc3)c(NCc3ccccc3)o2)c1 was tested. Which “activity, negative = inhibition” value did it give?
Answer: The value was -39.8%.

Question: Which “activity, negative = inhibition” value does the source give for CCOc1ccc(CCNC(=O)c2csc3c2CCCCC3)cc1 here?
Answer: Its value is -6.99%.

Question: COc1cccc(-n2nc(C(=O)N3CCN(Cc4ccccc4)CC3)c3ccccc3c2=O)c1 was tested. Which activity, negative = inhibition did it give?
Answer: The activity, negative = inhibition was -35.7% [at 102 µM].

Question: How did the Potency turn out when C=CCN1C(=O)C(Cc2cccc(Cl)c2)S/C1=N/N=C/c1ccco1 (stereo not drawn) was run?
Answer: The Potency was 10 µM (active).

Question: Which “activity, negative = inhibition” value does the source give for CCOc1ccc(OCC)c(NS(=O)(=O)c2ccc3[nH]c(=O)ccc3c2)c1 here?
Answer: Its value is 3%.

Question: How did the “activity, negative = inhibition” value turn out when COc1ccccc1N1CC(C(=O)NCCN2C(=O)S/C(=C\c3cccnc3)C2=O)CC1=O (stereo not drawn) was run?
Answer: The value was 2.97% [at 12.7 µM].

Question: How did the “activity, negative = inhibition” value turn out when CC1CCCC(C)N1C(=O)COC(=O)COc1ccccc1C#N (stereo not drawn) was run?
Answer: The value was 15.3%.

Question: Which “activity, negative = inhibition” value does the source give for CCOC(=O)C1(Cc2ccccc2C)CCCN(C(=O)c2ccc(COC)o2)C1 (stereo not drawn) here?
Answer: The value was -36.1% [at 102 µM].

Question: How did the “activity, negative = inhibition” value turn out when CC(=O)Nc1ccc(C(=O)Nc2nc(-c3cc(C)n(Cc4ccccc4)c3C)cs2)cc1 was run?
Answer: Its value is 0.836%.

Question: For Cc1ccc(C(=O)C(C)OC(=O)Cc2n[nH]c(=O)c3ccccc23)cc1C (stereo not drawn), which activity, negative = inhibition is on record?
Answer: The activity, negative = inhibition was 13.1% [at 2.33 µM].

Question: How did the “activity, negative = inhibition” value turn out when Cc1ccc(NC(=O)C2CCN(S(=O)(=O)c3cc(-c4noc(C)n4)ccc3C)CC2)c(C)c1 was run?
Answer: Its value is 2.07%.

Question: For COc1cc(C)ccc1OCCSc1nc2ccc(NC(=O)c3ccc(C)cc3)cc2s1, which “activity, negative = inhibition” value is on record?
Answer: Its value is 4.13%.

Question: How did the activity, negative = inhibition turn out when CCOc1ccccc1/C=N/Nc1nc2ccccc2o1 was run?
Answer: Its activity, negative = inhibition is 15.2% [at 102 µM].

Question: Which “activity, negative = inhibition” value does the source give for Cc1nc2nc(SCC(=O)c3ccccc3)[nH]c2cc1Br here?
Answer: The value was -7.31% [at 102 µM].

Question: For O=C(NNc1ccccn1)c1ccc(Cl)nc1, which Potency is on record?
Answer: Its Potency is 3.55 µM (active).

Question: How did the “activity, negative = inhibition” value turn out when COc1ccc(CNC(=O)COCc2cc(-c3cccs3)on2)cc1OC was run?
Answer: The value was -9.69%.

Question: How did the “activity, negative = inhibition” value turn out when Cc1cc(NC(=O)COc2ccccc2C#N)no1 was run?
Answer: The value was 14.3%.

Question: With COc1ccc(CCNC(=O)C(=O)NCC(c2ccco2)S(=O)(=O)c2cccs2)cc1OC (stereo not drawn) as the compound, how does the “activity, negative = inhibition” value read?
Answer: Its value is -0.762%.

Question: How did the Potency turn out when O=C(CN1CCC(O)(c2cccc(C(F)(F)F)c2)CC1)NCCc1ccccc1 was run?
Answer: The Potency was “inactive”.

Question: For C[N+](C)(C)CCNC(=O)c1cc[n+](Cc2ccccc2)c(/C=N/O)c1, which Potency is on record?
Answer: The Potency was 10 µM (active).

Question: How did the “activity, negative = inhibition” value turn out when O=C(CCNC(=O)c1ccccc1)Nc1nc2ccccc2s1 was run?
Answer: The value was -6.33% [at 0.501 µM].

Question: How did the “activity, negative = inhibition” value turn out when COC(=O)C1=C(C)Nc2ncnn2C1c1ccco1 (stereo not drawn) was run?
Answer: Its value is 3.2% [at 12.7 µM].

Question: O=[N+]([O-])c1ccccc1/C=N/n1c(COc2ccccc2)n[nH]c1=S was tested. Which Potency did it give?
Answer: The Potency was 1 µM (active).

Question: For CC(=O)N1CCN(c2ccccc2NC(=S)NC(=O)c2cc3ccccc3o2)CC1, which “activity, negative = inhibition” value is on record?
Answer: Its value is 10.6% [at 102 µM].

Question: With O=C(/C=C/c1ccccc1[N+](=O)[O-])OC1CCCCC1=O (stereo not drawn) as the compound, how does the “activity, negative = inhibition” value read?
Answer: The value was -0.9% [at 102 µM].

Question: For CC(OC(=O)c1ccccc1NCCO)C(=O)Nc1ccnn1C(C)C (stereo not drawn), which “activity, negative = inhibition” value is on record?
Answer: Its value is -12.9% [at 12.7 µM].

Question: Which “activity, negative = inhibition” value does the source give for Cn1c(SCC(=O)Nc2nccs2)nnc1-c1cccnc1 here?
Answer: Its value is -4.03%.

Question: How did the “activity, negative = inhibition” value turn out when Cc1cccc(Cn2c(SCc3ccc(C(=O)N4CCC(C)CC4)cc3)nc3ccncc32)c1 was run?
Answer: Its value is 5.78%.

Question: How did the Potency turn out when CC1Cc2ccccc2N1S(=O)(=O)c1cccc(C(=O)NCC(c2ccco2)N2CCCC2)c1 (stereo not drawn) was run?
Answer: Its Potency is 39.8 µM (active).

Question: With Cc1cc(/C=C2/SC(=O)N(CC(=O)N3CCCC3)C2=O)ccc1N1CCOCC1 as the compound, how does the “activity, negative = inhibition” value read?
Answer: The value was -34.9% [at 102 µM].
